Source: PubChem (several laboratories)
hiPSC survival = enhancers of single-cell hiPSC survival, primary screen, ATPlite luminescence; 100% = ROCK inhibitor wells, 0% = DMSO; survival enhancement, % at 20 µM; actives 0.044% (n = 360,000); in the data active = survival enhancement above about 18%;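 also: cells exposed to compounds for 16 hours before the ATP read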
CTSL1 counter = Fasciola hepatica cathepsin L1 inhibitors, primary screen, counter-screen for PFM18AAP inhibitor project, biochemical, QFRET, fluorogenic peptide substrate; recombinant F. hepatica cathepsin L1, Z-Leu-Arg-MCA fluorescence; actives 0.49% (n = 300,000); inhibition, % at 5.96 µM; AID 1906, 2009;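 active = inhibition above the mean of all tested compounds plus 3 SD, set per screening campaign, cut at about 17% in these data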;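 also: 0% = plate median of test compound wells and 100% = 1 µM Z-Phe-Ala-diazomethylketone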
Yeast superoxide = reduction of superoxide in aged yeast, primary screen, HTS; S. cerevisiae aged cells, superoxide DHE fluorescence; active compounds read low; superoxide response (% of plate mean), % at 10 µM; actives 0.18% (n = 330,000); AID 2690, 2010;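 active = superoxide response under a set limit, about three screen SD below normal, cut at about 65% in these data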;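 also: yeast aged for seven days with compound at 30 °C before DHE staining; 100% = average MFI of all compound-treated wells on the plate with controls excluded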
V-ATPase pHluor = regulators of yeast V-ATPase proton pumping, primary screen, pHLuorin cytosolic pH fluorescence | response, % at 10 µM | actives 0.37% (n = 350,000) | S. cerevisiae; in the data active = response mostly above about 7.3%, no sharp cut-off; inactive = mostly below about 5.4%; also: actives read high
* = called active by the depositor. Only some compounds are listed: those with a hit (about 1% of all), similar ones and a draw of the others.

What do the screens show for `COc1ccc2c(c1)[nH]c1c(=O)n(/N=C/c3ccc(OC)c(CN4CCCC4)c3)cnc12`?
hiPSC survival: 0; CTSL1 counter: 1; Yeast superoxide: 90; V-ATPase pHluor: -1

How did NC(=O)c1cc(S(=O)(=O)Nc2ccc(OC(F)(F)F)cc2)cs1 do in these assays?
hiPSC survival: 1; CTSL1 counter: 1; Yeast superoxide: 123; V-ATPase pHluor: -2

How did S=C(NCc1ccc(Cl)cc1)NCc1ccccn1 do in these assays?
hiPSC survival: 0; CTSL1 counter: 1; Yeast superoxide: 98; V-ATPase pHluor: -1

How did CCCNC(=O)C(Sc1ccccc1)c1ccccc1 (stereo not given) do in these assays?
hiPSC survival: 0; CTSL1 counter: 36*; Yeast superoxide: 105; V-ATPase pHluor: 3

What do the screens show for `COc1ccc(NC(=O)Nc2cccc(C(=O)N3CCOCC3)c2)cc1OC`?
hiPSC survival: 0; CTSL1 counter: 17*; Yeast superoxide: 99; V-ATPase pHluor: -2

What do the screens show for `CC(C)CCNC(=O)c1ccc(CSCc2cccc(F)c2)o1`?
hiPSC survival: -1; CTSL1 counter: 3; Yeast superoxide: 106; V-ATPase pHluor: -3

What do the screens show for `Cc1ccc(NC(=O)COC(=O)c2ccc([N+](=O)[O-])s2)c(C)c1`?
hiPSC survival: 2; CTSL1 counter: 28*; Yeast superoxide: 106; V-ATPase pHluor: 0

What do the screens show for `CC(=O)N(C1=C(N2CCOCC2)C(=O)c2ccccc2C1=O)c1ccc(C(=O)O)cc1`?
hiPSC survival: -1; CTSL1 counter: 14; Yeast superoxide: 138; V-ATPase pHluor: 6

What do the screens show for `COc1ccc(CNC(=O)CCS(=O)(=O)Cc2cccc(Cl)c2)c(OC)c1`?
hiPSC survival: 0; CTSL1 counter: 5; Yeast superoxide: 107; V-ATPase pHluor: 14*

Results for CCCCN(C=O)c1c(CC)nc2ccc(C(=O)NCCN(C)C)cn12 ?
hiPSC survival: -1

How did COc1ccc(-c2cc(C(=O)N3CC4(C)CC3CC(C)(C)C4)no2)cc1OC (stereo not given) do in these assays?
hiPSC survival: -1; CTSL1 counter: 17*; Yeast superoxide: 102; V-ATPase pHluor: -5

How did COc1ccccc1C(=O)NCC(=O)OCc1nnc(-c2ccccc2)o1 do in these assays?
hiPSC survival: 7; V-ATPase pHluor: 4

What do the screens show for `O=C1CC(N2CCC(Cc3ccccc3)CC2)C(=O)N1CCc1ccccc1` (stereo not given)?
hiPSC survival: -1; CTSL1 counter: -2; Yeast superoxide: 98; V-ATPase pHluor: 10*

Results for CCNC(=O)C1(C)CCCN1Cc1cccc(C(F)(F)F)c1 (stereo not given) ?
hiPSC survival: -2

How did CCOc1ccc2cc(S(=O)(=O)N3CCCCC3)ccc2c1 do in these assays?
hiPSC survival: 0; CTSL1 counter: 5; Yeast superoxide: 81; V-ATPase pHluor: -1

How did Cc1cccc2c1NC(=O)C21OCC(CO)([N+](=O)[O-])CO1 (stereo not given) do in these assays?
hiPSC survival: 1; CTSL1 counter: -4; Yeast superoxide: 90; V-ATPase pHluor: -3

How did CC(NC(=O)c1ccc(Cl)c(Cl)c1)c1ccc(-c2ccccc2)cc1 (stereo not given) do in these assays?
hiPSC survival: 0; CTSL1 counter: -2; Yeast superoxide: 94; V-ATPase pHluor: 7

How did COc1ccc(C(=O)OCC(=O)NC(=O)NC2CCCC2)cc1OC do in these assays?
hiPSC survival: 0; Yeast superoxide: 82; V-ATPase pHluor: 1

How did Oc1ccc(-c2nnc(SCc3ccccc3)o2)cc1 do in these assays?
hiPSC survival: -1; CTSL1 counter: 0; Yeast superoxide: 103; V-ATPase pHluor: -2

How did CCn1c(/C=C/c2ccc(O)cc2)nc2ccccc2c1=O do in these assays?
hiPSC survival: 2; CTSL1 counter: 2; Yeast superoxide: 107; V-ATPase pHluor: 1

What do the screens show for `COc1cc2c(cc1OC)-c1cc3ccc4c(c3c[n+]1CC2)OCO4`?
hiPSC survival: 0; CTSL1 counter: 51*; Yeast superoxide: 100; V-ATPase pHluor: 4

How did O=C1c2cc(F)ccc2-n2c1nc1ccccc1c2=O do in these assays?
hiPSC survival: 0; CTSL1 counter: 17*; Yeast superoxide: 221; V-ATPase pHluor: 2

How did OCc1c[nH]c(=S)n1CCOc1cccc(C(F)(F)F)c1 do in these assays?
hiPSC survival: 0; CTSL1 counter: -8; Yeast superoxide: 95; V-ATPase pHluor: -3

What do the screens show for `CCOC(=O)CSc1nnc([C@H](Cc2ccccc2)NC(=O)OC(C)(C)C)o1`?
hiPSC survival: 0; CTSL1 counter: -1; Yeast superoxide: 92; V-ATPase pHluor: 6

What do the screens show for `CC/C=C\C/C=C\C/C=C\CCCCCCCC(=O)O`?
hiPSC survival: 5; CTSL1 counter: 26*; Yeast superoxide: 95; V-ATPase pHluor: -4

How did c1ccc(Nc2nc(CSc3ncn[nH]3)cs2)cc1 do in these assays?
hiPSC survival: 2; CTSL1 counter: 35*; Yeast superoxide: 117; V-ATPase pHluor: 0

How did COc1ccc2ccccc2c1/C=N/NC(=O)c1cccc(C)c1 do in these assays?
hiPSC survival: 0; CTSL1 counter: 18*; Yeast superoxide: 104; V-ATPase pHluor: -1

Results for COc1cc(NC(=O)CCc2nnc3ccc(N4CCN(c5cccc(OC)c5)CC4)nn23)cc(OC)c1 ?
hiPSC survival: 0; CTSL1 counter: 66*; Yeast superoxide: 97; V-ATPase pHluor: -2

How did CCCCC/C=C\C/C=C\C/C=C\C/C=C\CCCC(=O)O do in these assays?
CTSL1 counter: 22*; Yeast superoxide: 96

How did COc1ccc(C(=O)Oc2ccc(/C=N/NC(=O)c3cccnc3)cc2OC)cc1 do in these assays?
hiPSC survival: -1; Yeast superoxide: 95; V-ATPase pHluor: 1

Results for COc1ccc(NC(=S)Nc2ccc3nsnc3c2)cc1 ?
hiPSC survival: -3; CTSL1 counter: 99*; Yeast superoxide: 96; V-ATPase pHluor: -7

How did CCC1CCC(C(=O)NC(CCSC)C(=O)NCCc2ccc(S(N)(=O)=O)cc2)CC1 (stereo not given) do in these assays?
hiPSC survival: 0; CTSL1 counter: 3; Yeast superoxide: 101; V-ATPase pHluor: -1
